# In PubChem BioAssay AID1159580 (chemical genetic matrix, 2015):
# About 2,000 (36%) of roughly 5,500 compounds were called active. Another 18% or so got no clear call; they are omitted. The list shows a part of the results. A number with no mark means an inactive call. No stated cut-off is given here; in the data, active means normalized growth mostly below about 0.91 (no sharp cut-off); inconclusive means no clear call, values can overlap the other calls; inactive means mostly above about 0.92.
# Assay: chemical genetic growth profiling, strain panel (AID 1159580);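 further: tested at 20 µM; growth read once vehicle control cultures reached saturation at 30 °C; 1 = growth at the plate median or of vehicle wells; lower values mean less growth of the strain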
# Conditions: S. cerevisiae deletion strains, growth OD
# [1] = locus YAL040C, strain CLN3, active compounds read low
# [2] = locus YCL061C, strain MRC1 (second series), active compounds read low
# [3] = locus YDR363W, strain ESC2, active compounds read low
# [4] = locus YER002W, strain NOP16, active compounds read low
# [5] = locus YNL175C, strain NOP13, active compounds read low
# [6] = locus YNL197C, strain WHI3, active compounds read low
# [7] = locus YNL224C, strain SQS1, active compounds read low
# [8] = locus YOR083W, strain WHI5 (second series), active compounds read low
# [9] = locus YPL241C, strain CIN2, active compounds read low
# [10] = locus YGR078C, strain PAC10, active compounds read low
structure (smiles),measurement,setting,value
COc1cc(C(O)CO)ccc1OS(=O)(=O)O (stereo not drawn),normalized growth,[1],0.981
same,normalized growth,[2],1
same,normalized growth,[3],0.994
same,normalized growth,[4],0.991
same,normalized growth,"locus YGR229C, strain SMI1, active compounds read low",1.01
same,normalized growth,[5],0.998
same,normalized growth,[6],1
same,normalized growth,[7],1.01
same,normalized growth,"locus YNL322C, strain KRE1, active compounds read low",1.01
same,normalized growth,[8],1.05
same,normalized growth,[9],0.996
C1COC(NC(C2CC2)C2CC2)=N1,normalized growth,[1],1.01
same,normalized growth,[2],0.997
same,normalized growth,[3],1.01
same,normalized growth,[4],0.995
same,normalized growth,[10],0.997
same,normalized growth,"locus YMR307W, strain GAS1, active compounds read low",0.956
same,normalized growth,[5],1.01
same,normalized growth,[6],0.997
same,normalized growth,[7],0.999
same,normalized growth,[8],1.01
CSc1nc(N)c2ncn([C@@H]3O[C@H](COP(=O)(O)OP(=O)(O)OP(=O)(O)O)[C@H](O)C3O)c2n1 (stereo partly drawn),normalized growth,[1],0.978
same,normalized growth,"locus YDR150W, strain NUM1, active compounds read low",1.03
same,normalized growth,[4],0.998
same,normalized growth,[10],0.981
same,normalized growth,"locus YMR263W, strain SAP30, active compounds read low",1
same,normalized growth,"locus YNL153C, strain GIM3, active compounds read low",1.01
same,normalized growth,[5],0.986
same,normalized growth,[6],0.979
same,normalized growth,[7],0.967
same,normalized growth,[8],1
same,normalized growth,[9],1.01
COc1cc(Br)cc(C=Nc2ccc(Sc3ccccc3)nc2Sc2ccccc2)c1O,normalized growth,"locus YAR019C, strain CDC15, active compounds read low",0.968
same,normalized growth,"locus YBL105C, strain PKC1, active compounds read low",0.976
same,normalized growth,"locus YBR135W, strain CKS1, active compounds read low",0.96
same,normalized growth,"locus YBR136W, strain MEC1, active compounds read low",0.973
same,normalized growth,"locus YBR160W, strain CDC28, active compounds read low",0.965
same,normalized growth,"locus YDL017W, strain CDC7, active compounds read low",0.969
same,normalized growth,"locus YDL028C, strain MPS1, active compounds read low",0.962
same,normalized growth,"locus YDL101C, strain DUN1, active compounds read low",0.969
same,normalized growth,"locus YDL108W, strain KIN28, active compounds read low",0.958
same,normalized growth,"locus YDL132W, strain cdc53, active compounds read low",0.949
same,normalized growth,"locus YDL214C, strain PRR2, active compounds read low",0.838
same,normalized growth,"locus YDR052C, strain DBF4, active compounds read low",0.976
same,normalized growth,"locus YDR054C, strain cdc34, active compounds read low",0.957
same,normalized growth,"locus YDR226W, strain ADK1, active compounds read low",0.964
same,normalized growth,"locus YDR477W, strain SNF1, active compounds read low",0.812
same,normalized growth,"locus YER123W, strain YCK3, active compounds read low",0.831
same,normalized growth,"locus YER133W, strain GLC7, active compounds read low",0.843
same,normalized growth,"locus YFL009W, strain cdc4, active compounds read low",0.955
same,normalized growth,"locus YFL029C, strain CAK1, active compounds read low",0.966
same,normalized growth,"locus YFR003C, strain YPI1, active compounds read low",0.967
same,normalized growth,"locus YFR019W, strain FAB1, active compounds read low",0.969
same,normalized growth,"locus YFR028C, strain CDC14, active compounds read low",0.955
same,normalized growth,"locus YGR040W, strain KSS1, active compounds read low",0.857
same,normalized growth,"locus YGR052W, strain FMP48, active compounds read low",0.782
same,normalized growth,"locus YGR092W, strain DBF2, active compounds read low",0.523
same,normalized growth,"locus YHR030C, strain SLT2, active compounds read low",0.489 (active)
same,normalized growth,"locus YHR079C, strain IRE1, active compounds read low",0.703
same,normalized growth,"locus YHR082C, strain KSP1, active compounds read low",0.845
same,normalized growth,"locus YHR205W, strain SCH9, active compounds read low",0.696
same,normalized growth,"locus YIL147C, strain SLN1, active compounds read low",0.964
same,normalized growth,"locus YJL095W, strain BCK1, active compounds read low",0.638
same,normalized growth,"locus YJL128C, strain PBS2, active compounds read low",0.918
same,normalized growth,"locus YJL157C, strain FAR1, active compounds read low",0.848
same,normalized growth,"locus YJR016C, strain ILV3, active compounds read low",0.974
same,normalized growth,"locus YJR066W, strain TOR1 (second series), active compounds read low",0.848
same,normalized growth,"locus YJR066W, strain TOR1, active compounds read low",0.636
same,normalized growth,"locus YKL048C, strain ELM1, active compounds read low",0.935
same,normalized growth,"locus YKL067W, strain YNK1, active compounds read low",0.808
same,normalized growth,"locus YKL101W, strain HSL1, active compounds read low",0.861
same,normalized growth,"locus YKL193C, strain SDS22, active compounds read low",0.962
same,normalized growth,"locus YKL203C, strain TOR2, active compounds read low",0.91
same,normalized growth,"locus YLR113W, strain HOG1, active compounds read low",0.746 (active)
same,normalized growth,"locus YLR133W, strain CKI1, active compounds read low",0.846
same,normalized growth,"locus YLR403W, strain SFP1, active compounds read low",0.772
same,normalized growth,"locus YML070W, strain DAK1, active compounds read low",0.888
same,normalized growth,"locus YMR001C, strain CDC5, active compounds read low",0.951
same,normalized growth,"locus YMR205C, strain PFK2 (second series), active compounds read low",0.843
same,normalized growth,"locus YMR277W, strain FCP1, active compounds read low",0.959
same,normalized growth,"locus YNL006W, strain LST8, active compounds read low",0.971
same,normalized growth,"locus YNL020C, strain ARK1, active compounds read low",0.82
same,normalized growth,"locus YNL161W, strain CBK1, active compounds read low",0.972
same,normalized growth,"locus YNL183C, strain NPR1, active compounds read low",0.72
same,normalized growth,"locus YNL207W, strain RIO2, active compounds read low",0.961
same,normalized growth,"locus YNL222W, strain SSU72, active compounds read low",0.962
same,normalized growth,"locus YNL307C, strain MCK1 (second series), active compounds read low",0.766
same,normalized growth,"locus YOL078W, strain AVO1, active compounds read low",0.963
same,normalized growth,"locus YOL136C, strain PFK27, active compounds read low",0.893
same,normalized growth,"locus YOR061W, strain CKA2, active compounds read low",0.824
same,normalized growth,"locus YOR119C, strain RIO1, active compounds read low",0.838
same,normalized growth,"locus YOR231W, strain MKK1, active compounds read low",0.766
same,normalized growth,"locus YOR329C, strain SCD5, active compounds read low",0.967
same,normalized growth,"locus YPL031C, strain PHO85, active compounds read low",0.827
same,normalized growth,"locus YPL153C, strain RAD53, active compounds read low",0.808
same,normalized growth,"locus YPL204W, strain HRR25, active compounds read low",0.801
same,normalized growth,"locus YPL209C, strain IPL1, active compounds read low",0.968
same,normalized growth,"locus YPL256C, strain CLN2, active compounds read low",0.794 (active)
same,normalized growth,"locus YPR025C, strain CCL1, active compounds read low",0.962
same,normalized growth,"locus YPR106W, strain ISR1, active compounds read low",0.957
same,normalized growth,"locus YPR111W, strain DBF20, active compounds read low",0.939
same,normalized growth,"strain NNK1, active compounds read low",0.97
same,normalized growth,"strain TSCII, active compounds read low",0.964
